We go through eight molecules from PubChem BioAssay (NCI).

Assay in all cases: NCI-60 one-dose screen, 48 h (100 = growth as untreated, 0 = no growth, -100 = all killed)
Conditions in all cases: 10 µM unless noted

Assay [1] relates to DU-145 prostate.
In assay [2] the test system is K-562 leukemia.
Assay [3] concerns MALME-3M melanoma.
In assay [4] the test system is MDA-MB-231 breast.
For assay [5], the system named is RXF 393 renal.
In assay [6] the test system is SF-268 CNS.
The subject of assay [7] is SF-295 CNS.
The test system of assay [8] is SF-539 CNS.
Assay [9] relates to UACC-257 melanoma.
In assay [10] the test system is M14 melanoma.
Assay [11] relates to HCT-15 colon.
For assay [12], the system named is HT29 colon.
Assay [13] relates to SNB-75 CNS.
Assay [14] concerns SNB-19 CNS.
The subject of assay [15] is U251 CNS.
For assay [16], the system named is PC-3 prostate.
Assay [17] relates to SK-MEL-5 melanoma.
The subject of assay [18] is UACC-62 melanoma.
The subject of assay [19] is LOX IMVI melanoma.
In assay [20] the test system is SK-MEL-28 melanoma.

The structures appear in SMILES notation. This is part of a sample that, as a whole, favours compounds with a hit. Of some 83,000 tested, about 20% had one in any assay.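 Plates (96-well) were seeded with cells, treated with compound at one concentration, and incubated for 48 hours before percent growth was determined.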 Unmarked numbers belong to inactive results. Active and inactive are the calls of the source. The calls were made as follows: active = growth percent below 10; inactive = the rest.

As for `COc1ccc2c(c1OC)C(=O)O[C@H]2[C@H]1c2c(cc3c(c2OC)OCO3)CCN1C`, the growth is 117% in [1]; 66.4% in [2]; 92.2% in assay [3]; 104% in [4]; 108% in assay [5]; 110% in assay [6]. In addition, the growth was 94.1% in assay [7]; 98.9% in [8]; 95.2% in assay [9]; 94.8% in assay [10]; 95.6% in assay [11]; 104% in assay [12]. Moreover, the growth in assay [13] was 88.5%; in [14], 103%; in assay [15] it was 97.2%; in [16], 90.1%; in assay [17], 96.2%; in [18] it was 109%. Also, the growth was 90.2% in assay [19] and 100% in [20].

With `COc1cc(/C=C/C(=O)/C=C/c2cc(OC)c3c(c2OC)OCO3)c(OC)c2c1OCO2`, the growth in assay [1] is 28.3%; in [2], 12.4%; in assay [3] it was 46.7%; in [4], 46%; in [5], 16.6%; in assay [6] it was 48.7%. For the same molecule, the growth in assay [7] is 89.7%; in assay [8], 29.4%; in assay [9], 54.1%; in [10] it was 31.7%; in assay [11] it was 31.9%; in assay [12] it was 68.5%. Further, the growth is 33.4% in [13]; 55.4% in assay [14]; 11.5% in assay [15]; 41% in assay [16]; 45.1% in [17]; 25.5% in assay [18]. The results for the growth in assay [19] and in assay [20] were 32.9% and 55.6%, respectively.

As to `CN(C(=O)NCc1cccc(F)c1Cl)[C@H](COC(=O)Nc1cc2ccccc2cn1)CC(O)CO` (stereo not given in full), the growth in assay [1] was 94.4%; in assay [2], 91.5%; in assay [3], 100%; in assay [4], 46.8%; in assay [5], 84.8%; in [6], 49.8%. Moreover, the growth was 69.7% in assay [7]; 37% in assay [8]; 102% in assay [9]; 98.8% in assay [10]; 101% in [11]; 99.4% in assay [12]. Besides, the growth is -21.4% (active) in [13]; 97.2% in assay [14]; 74% in [15]; 80.8% in assay [16]; 103% in assay [17]; 106% in assay [18]. Further, the results for the growth in assay [19] and in [20] were 61.9% and 119%, respectively.

In the case of `Cc1cc(=O)[nH]c(=O)n1Cc1cn(-c2c3ccccc3nc3ccccc23)nn1`, the growth in [1] was 15.7%; in assay [2], 7.13% (active); in assay [3], 93.6%; in assay [4], 77.3%; in [5], 90.7%; in assay [6] it was 90.4%. Further, the growth in [7] is 102%; in assay [8], 98.9%; in assay [9], 67%; in assay [10], 97.8%; in assay [11], 79.2%; in [12] it was 113%. For the same molecule, the growth in assay [13] was 103%; in [14], 87.3%; in assay [15], 88.3%; in assay [16], 97.3%; in assay [17], 78.9%; in assay [18], 85.2%. Also, the growth in assay [19] was 15.2%; in assay [20], 75.6%.

For `O=c1c2cc(F)cc(Cl)c2sc2c(NCCCNCCO)nc3ccccc3c12`, the growth is 77% in assay [1]; 18.7% in [2]; 99.8% in assay [3]; 48.8% in assay [4]; 80.3% in [5]; 67.1% in assay [6]. Besides, the growth in assay [7] is 104%; in assay [8], 88.5%; in assay [9] it was 109%; in [10], 62.3%; in assay [11] it was 77.3%; in [12] it was 3.35% (active). For the same molecule, the growth was 74.6% in [13]; 88.1% in [14]; 75.8% in [15]; 82.7% in [16]; 98.9% in assay [17]; 99.9% in assay [18]. Also, the growth in assay [19] is 66%; in assay [20], 108%.

As for `CN1CCN(CC(=O)N2c3cccc4cccc(c34)N(C(=O)CN3CCN(C)CC3)C2c2cn(-c3ccccc3)nc2-c2cccc([N+](=O)[O-])c2)CC1`, the growth is 28.7% in assay [1]; -43.9% (active) in [2]; -86.7% (active) in assay [3]; -60.9% (active) in assay [4]; -19.1% (active) in assay [5]; 7.89% (active) in assay [6]. Further, the growth in [7] was -67.1% (active); in [8], -86.1% (active); in assay [9], -75.9% (active); in assay [10] it was -81.7% (active); in [11] it was -13.6% (active); in assay [12], -33.5% (active). For the same molecule, the growth was 65% in [13]; 24.9% in assay [14]; -64.4% (active) in [15]; 22.6% in assay [16]; -97.8% (active) in [17]; -83.6% (active) in assay [18]. Besides, the results for the growth in assay [19] and in assay [20] were -93.8% (active) and -89.5% (active), respectively.

For `CCOC(=O)c1cnn2c3ccccc3n(S(=O)(=O)c3ccc(OC)cc3)c12`, the growth in assay [1] is 14.8%; in [2] it was 11.2%; in assay [3] it was 60.7%; in assay [4], 10.2%; in [5], -6.6% (active); in assay [6], 44.7%. The growth in assay [7] was 14.1%; in [8], -3.57% (active); in assay [9], 80.1%; in [10], 25.3%; in assay [11], 13%; in [12], 11.6%. Also, the growth was 61.3% in [13]; 27.5% in [14]; 26.3% in [15]; 35.7% in [16]; -15% (active) in assay [17]; 25.7% in [18]. Further, the growth is 18.7% in assay [19] and 57.9% in [20].

For `COc1ccc(-c2cc(-c3ccc(Cl)cc3)c(C#N)c(=O)n2CCCCCC(=O)Nc2ccccc2N)cc1`, the growth in [1] is 49.8%; in assay [2], 15%; in assay [3], 39%; in assay [4] it was 55.6%; in assay [5] it was 29.8%; in assay [6] it was 75.9%. Besides, the growth is -19.5% (active) in [7]; 60% in assay [8]; 23.4% in assay [9]; -10.9% (active) in assay [10]; 23.1% in assay [11]; 14.8% in assay [12]. Further, the growth was -6.08% (active) in [13]; 70.7% in [14]; 48.8% in [15]; 39.5% in assay [16]; -79.7% (active) in assay [17]; 4.17% (active) in assay [18]. In addition, the growth in assay [19] was -54.2% (active); in [20], 60.5%.
